109 molecules from PubChem BioAssay AID2642 (Johns Hopkins Ion Channel Center, 2010) can be followed below.

SMILES strings stand for the structures. About 3,900 (1.3%) of roughly 310,000 compounds were called active.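 The calls were made as follows: active = compounds whose thallium flux B-score, printed positive for inhibition, exceeds three library SD while starting fluorescence stays within three; inactive = the rest.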 What follows is part of a selection rich in actives, with near analogues and random picks from the rest.

In this test the target is Potassium voltage-gated channel subfamily KQT member 1 (Homo sapiens) (UniProt P51787). Put plainly: KCNQ1 potassium current blockers – cell-based, thallium flux, high-throughput, primary screen (AID 2642).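 Also: channel opened by potassium depolarization with thallium stimulus after 20 min compound exposure.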 The settings on record: CHO-K1 KCNQ1, FluxOR thallium flux fluorescence, at 10 µM; active compounds read high.
Potassium voltage-gated channel subfamily KQT member 1 (Homo sapiens), sequence (P51787 whole entry, looked up): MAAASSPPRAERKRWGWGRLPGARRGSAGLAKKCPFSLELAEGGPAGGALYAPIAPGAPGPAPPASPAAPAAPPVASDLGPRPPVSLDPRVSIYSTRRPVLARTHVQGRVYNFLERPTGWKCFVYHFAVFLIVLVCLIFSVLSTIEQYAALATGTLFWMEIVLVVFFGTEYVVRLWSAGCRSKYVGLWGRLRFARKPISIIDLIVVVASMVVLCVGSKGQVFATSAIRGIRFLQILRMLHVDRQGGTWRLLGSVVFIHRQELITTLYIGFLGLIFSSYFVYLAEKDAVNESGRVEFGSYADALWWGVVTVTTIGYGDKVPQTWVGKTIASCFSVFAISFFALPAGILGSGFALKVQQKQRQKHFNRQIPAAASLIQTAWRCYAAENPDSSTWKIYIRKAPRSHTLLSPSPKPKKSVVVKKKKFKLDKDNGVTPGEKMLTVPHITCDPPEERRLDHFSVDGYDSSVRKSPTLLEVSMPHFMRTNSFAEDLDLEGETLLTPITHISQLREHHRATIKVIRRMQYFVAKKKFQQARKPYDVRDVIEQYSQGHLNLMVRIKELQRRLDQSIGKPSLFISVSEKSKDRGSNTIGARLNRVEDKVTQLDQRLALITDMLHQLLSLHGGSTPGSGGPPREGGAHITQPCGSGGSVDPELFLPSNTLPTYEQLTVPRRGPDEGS
As to `COc1cccc2c1OCC(C(=O)NCc1ccc(Cl)cc1Cl)=C2`, the B-score result was “inactive”. The result for `O=[N+]([O-])/C(N=Nc1ccccc1)=N\Nc1ccccc1` reads “inactive”; that for `Cc1cc(C(F)(F)F)nn1-c1nc(-c2ccco2)cc(C(F)(F)F)n1`, “inactive”. The result for `COCCN(C(=S)Nc1cccc(Cl)c1C)C(C)c1ccco1` (centres undefined) reads “inactive”; that for `O=C(NCCN1CCOCC1)c1ccc(/C=C2\Sc3ccccc3N(Cc3ccc(F)cc3)C2=O)cc1`, 10 (active); that for `CCOC(=O)C1(Cc2ccccc2C(F)(F)F)CCN(C(=O)c2cc(C)n(C)n2)CC1`, “inactive”. The result for `Cc1ccc(NC(=O)COc2ccc(-n3ccnc3)cc2)cc1Cl` reads “inactive”; that for `O=C(/C=C/c1ccc(F)cc1)Nc1cccc(S(=O)(=O)Nc2cccc(C(F)(F)F)c2)c1`, “inactive”. Regarding `C=CCC1(CC=C)CCCN1C(=O)c1cc(COc2ccc(-n3cncn3)cc2)on1`, the B-score is 11 (active). Next, `O=C(c1ccncc1)N1CCN(S(=O)(=O)c2cccc([N+](=O)[O-])c2)CC1`: “inactive”; `CC1(C)Cc2c(cnn2-c2cccc(F)c2)C(NC(=O)c2cc[n+]([O-])cc2)C1` (centres undefined): “inactive”.

As for `COc1ccccc1NC(=O)C1CCN(C(=O)c2ccc(C(C)(C)C)cc2)CC1`, the B-score entry was “inactive”. As to `O=C(O)CC12CC3CC(C1)CC(n1ncc(NCc4ccc(F)cc4)c(Cl)c1=O)(C3)C2`, the B-score result was “inactive”. The result for `CCOc1cc(C2C(C(=O)OC(C)C)=C(C)NC3=C2C(=O)CCC3)cc([N+](=O)[O-])c1O` (centres undefined) reads “inactive”; that for `Cc1cc2nc3c(=O)n(Cc4ccccc4)c(=O)[nH]c3nc2cc1N`, 8 (active); that for `O=C(Nc1nc(-c2ccco2)c(-c2ccco2)s1)c1ccco1`, “inactive”. With `COc1ccc(Cl)cc1NC(=O)C(C)N1CCc2ccccc21` (centres undefined), the B-score was 7 (active). The result for `COc1ccc(NC(=O)C(CC(C)C)NC(=O)C2CCC(C)CC2)cc1` (centres undefined) reads “inactive”. The result for `CC(Nc1ccccc1)c1cccnc1` (centres undefined) reads “inactive”; that for `Cn1c(=O)c2c(nc(N3CCOCC3)n2CCNC2=NCCC2)n(C)c1=O`, “inactive”. Regarding `CC(C)/C=N/NC(=O)c1cc(Br)ccc1O`, the B-score entry was “inactive”. Next, `COc1cccc(NC(=O)CCNS(=O)(=O)c2ccc3c(c2)oc(=O)n3C)c1`: “inactive”; `CCc1ccc(-c2cc(C(=O)NCc3ccco3)c3ccccc3n2)s1`: 6 (active); `CC(C)N(C(=O)c1ccc(-c2ccccc2F)cc1)C(C)C`: “inactive”. Next, `O=S(=O)(c1ccccc1)N1CCc2ccccc21`: “inactive”; `CC(C)(C)NS(=O)(=O)c1ccc(NC(=O)C2CCCO2)cc1` (centres undefined): “inactive”; `COc1cc(C(=O)N/C(=C\c2cn(C)c3ccccc23)C(=O)N2CCOCC2)cc(OC)c1OC`: “inactive”. Regarding `CCCN1CNC(=S)N(CCc2ccccc2)C1`, the B-score result was “inactive”. Next, `O=C1c2cccc3c([N+](=O)[O-])ccc(c23)C(=O)N1CC1CCCO1` (centres undefined): 6 (active); `CN(C)N(C)C(=O)C(O)(c1ccccc1)c1ccccc1`: “inactive”. Next, `CSc1ccccc1C(=O)NCc1ccccc1`: “inactive”. The result for `CCOC(=O)N1CCN(C(=O)C2CCN(Cc3ccc(OC)cc3OC)CC2)CC1` reads “inactive”. As to `COc1cccc(N(CC(=O)Nc2cccc(N(C)S(C)(=O)=O)c2)S(C)(=O)=O)c1`, the B-score result was “inactive”. The result for `COc1ccccc1C(=O)NC(CCSC)C(=O)N1CCN(C/C=C/c2ccccc2)CC1` (centres undefined) reads “inactive”. Next, `c1ccc2c(NC3C4CC5CC(C4)CC3C5)nc(N3CCOCC3)nc2c1` (centres undefined): “inactive”; `Cc1ccc2c(Cl)c(C(=O)Nc3nn[nH]n3)sc2c1`: “inactive”. Next, `Cc1ccccc1NC(=O)CSc1ccc2nnc(-c3ccccn3)n2n1`: “inactive”; `N=c1c2c(-c3ccccc3)c(-c3ccccc3)n(Cc3ccccc3)c2ncn1CCCO`: 10 (active).

For the molecule `CC(C)(C)Cc1nnc(NC(=O)c2cc(-c3ccccc3)nc3ccccc23)s1`, the B-score is 11 (active).

`CCOc1ccc(S(=O)(=O)N2CCC(C(=O)OCc3ccc(OC)cc3)CC2)cc1`: the B-score entry was “inactive”. The result for `Cc1ccccc1NS(=O)(=O)CCCCC(Cl)(Cl)Cl` reads “inactive”. Next, `Cc1cccc(-c2nc3ccc(C(=O)NCCN4CCN(C)CC4)cc3nc2-c2cccc(C)c2)c1`: 7 (active); `CCC[C@@H]1C[C@@]1(CCC)[C@@H](NC(=O)c1ccccc1)c1ccc(C(=O)OC)cc1`: 12 (active); `N#Cc1cccc(CN2CCC(=O)N(CCO)CC2)c1`: “inactive”. Next, `COc1ccc(S(=O)(=O)N2CCCCCC2)cc1C(=O)OCC(=O)Nc1cc(C)on1`: “inactive”.

Regarding `O=C(CC1C(=O)NCCN1Cc1ccc(-c2ccccc2)cc1)NCc1ccncc1` (centres undefined), the B-score entry was “inactive”. Next, `O=C(CCN1c2ccccc2Sc2ccccc21)Nc1ccccc1`: 12 (active).

As for `CCOc1cc2c(Cl)ncnc2c(OCC)c1OCC`, the B-score entry was “inactive”. The result for `Cc1cccc(CSc2ccc(-c3cccs3)nn2)c1` reads 7 (active). The result for `S=C(NN=C1CCN(Cc2ccccc2)CC1)NC1CCCCC1` reads “inactive”. Regarding `CCCc1nc(NCc2ccc3c(c2)OCO3)c2nnn(Cc3ccccc3Cl)c2n1`, the B-score entry was “inactive”. Regarding `COc1ccc(NC(=O)c2oc3ccc(S(=O)(=O)N4CCOCC4)cc3c2C)cc1`, the B-score result was “inactive”. The result for `COc1cccc(COC(=O)C2CCN(S(=O)(=O)c3cccs3)CC2)c1OC` reads “inactive”; that for `CSc1ccccc1NC(=O)c1cnc2sc(C)cn2c1=O`, “inactive”; that for `CN(c1cccc(NC(=O)Nc2ccc(Cl)cc2)c1)S(C)(=O)=O`, 10 (active). The result for `COc1ccc(C2=NOC(Cn3nc(C(=O)NCc4ccc5c(c4)OCO5)cc3-c3ccccc3)C2)cc1` (centres undefined) reads “inactive”; that for `CC1(C)NC(=O)N(CC(=O)Nc2cc(C(F)(F)F)cc(C(F)(F)F)c2)C1=O`, “inactive”. The result for `COc1ccc(/C=N/n2c(C)cc(C)cc2=O)cc1` reads “inactive”.

`CC(C)CCN1C(=O)c2ccc(C(=O)Nc3cccc(S(N)(=O)=O)c3)cc2C1=O`: the B-score result is “inactive”. For `COC(=O)c1ccc(NC(=O)Nc2ccc(C)cc2)cc1`, the B-score is 7 (active). Next, `COc1ccc(/C=C/C(=O)Nc2ccc(C34CC5CC(CC(O)(C5)C3)C4)cc2)cc1OC`: “inactive”; `CCOC(=O)c1nnn(-c2nonc2-n2cccc2)c1CN1CCC(C(=O)OCC)CC1`: “inactive”.

On to `CCCc1ccc(C(=O)[C@@H]2[C@@H](C(C)=O)N3c4ccc(F)cc4C=C[C@@H]3[C@@]23C(=O)Nc2ccccc23)cc1`, for which the B-score result was “inactive”. Next, `COC(=O)c1ccc(S(=O)(=O)N2CCc3ccccc3C2)cc1`: “inactive”; `CCCCS(=O)c1snnc1C` (centres undefined): “inactive”. Turning to `COc1ccc(CCNc2ncnc3c2nnn3Cc2ccccc2)cc1`, the B-score entry is “inactive”.

Take `Cc1cc(Br)ccc1NC(=O)c1cnc(N2CCN(c3ccccn3)CC2)c2ccccc12`: the B-score is 7 (active). Take `CC(C)(C)c1ccc(SCCc2ccncc2)cc1`: the B-score result is “inactive”. In the case of `CN(Cc1ccc(F)cc1Cl)S(=O)(=O)c1cccs1`, the B-score entry is “inactive”. The result for `C=CCOc1cccc(C2C(C(=O)c3ccc(C)o3)=C(O)C(=O)N2CCCn2ccnc2)c1` (centres undefined) reads “inactive”. The result for `N#CC1=C(SCc2ccc(C#N)cc2)N=C(N)C(c2nc(-c3ccccc3)cs2)C12CCCCC2` (centres undefined) reads 6 (active).

On to `c1ccc2sc(NN=C3CCCC3)nc2c1`, for which the B-score result is “inactive”. The result for `Cc1cccc(NC(=O)c2ccc([N+](=O)[O-])o2)c1` reads “inactive”; that for `CC(=O)Nc1ccc(S(=O)(=O)N(C)c2ccc(OCC(=O)OCC(=O)N3CCCCC3)cc2)cc1`, “inactive”.

As for `O=C(COC(=O)c1cc2c(s1)CCCC2)NCc1ccccc1Cl`, the B-score entry was “inactive”. The result for `CCCCN(C)CCNC(=O)C1CCCN(S(=O)(=O)c2cccc3nsnc23)C1` (centres undefined) reads “inactive”; that for `CCC(O)C1CCN(Cc2cn(-c3ccc(OC)cc3)nc2-c2cccc(F)c2)CC1` (centres undefined), “inactive”. Next, `COc1cc(C(=O)NCC(=O)N2CC=C(c3ccccc3)CC2)cc(OC)c1OC`: “inactive”. Next, `COc1ccc(/C=C2\SC(=O)N(CCC(=O)NCCCn3ccnc3)C2=O)cc1`: “inactive”; `CC(C)OCCCNc1ncnc2c1[nH]c1ccc(F)cc12`: 9 (active). Take `CCOc1ccc(CN2CCCN(C)CC2)cc1`: the B-score entry is “inactive”. The result for `Cn1nc(C(F)(F)F)cc1C(=O)O` reads “inactive”; that for `C=CCSc1nsc(NC(=O)Nc2cccc(C(C)=O)c2)n1`, 12 (active); that for `COc1ccc(C2C=C(c3ccc(Br)cc3)Nc3nc(NS(C)(=O)=O)nn32)cc1` (centres undefined), “inactive”. Next, `CCOC(=O)N1CCN(C(=O)c2cc3c(-c4ccc(Cl)cc4)nn(C)c3s2)CC1`: “inactive”; `CCOC(=O)CC1C(=O)NCCN1c1nc2c(C)cccn2c(=O)c1/C=C1\SC(=S)N(C(C)CC)C1=O` (centres undefined): “inactive”; `CCNC(=O)c1ccc(OCC(=O)Nc2ccc(F)cc2)c(OC)c1`: 6 (active). The result for `COC(=O)[C@H](Cc1ccccc1)NC(=O)Nc1ccc(OC)cc1` reads “inactive”; that for `O=C(Nc1nnc(COc2ccccc2)s1)Nc1ccccc1F`, “inactive”. For `CN(C)NC(=O)c1csnc1-c1c(Cl)cccc1Cl`, the B-score result was “inactive”. In the case of `Cc1cccc(NC(=O)c2cccnc2Cl)n1`, the B-score result is “inactive”. Next, `N/C(=N\c1nc2ccccc2o1)NC(=O)C(Cc1ccccc1)N1C(=O)c2ccccc2C1=O` (centres undefined): “inactive”; `Cc1cccc(C(=O)NNC(=O)CSc2nnc(C(C)C)n2C)c1`: “inactive”; `CN(C)C(=O)c1ccc(NC(=O)c2ccccc2-c2ccccc2)cc1`: “inactive”. Next, `O=C(N/N=C/c1c[nH]c2ccccc12)c1ccccc1O`: “inactive”; `CCOC(=O)c1c(NC(=O)C(C)Sc2c[nH]c3ccccc23)sc2c1CCC2` (centres undefined): 12 (active). Next, `CC(=O)C(C)n1cnc2scc(-c3ccc(C)cc3)c2c1=O` (centres undefined): “inactive”; `CN(C)CCCN(C(=O)c1ccc(S(=O)(=O)N2CCCc3ccccc32)cc1)c1nc2ccc(F)cc2s1`: “inactive”. Regarding `CC1CCCC(N2CCN(C(=O)c3ccc(F)cc3)CC2)C1` (centres undefined), the B-score entry was “inactive”. Next, `O=C(Nc1cccc(Br)c1)c1ccc2snnc2c1`: “inactive”; `CCOc1ccc(CC(=O)NC2CCN(Cc3ccccc3)CC2)cc1`: “inactive”; `Cc1ccc(CS(=O)Cc2ccc(C(=O)N3CCOCC3)o2)cc1` (centres undefined): “inactive”. On to `CCCCn1c(SCc2ncc(-c3ccccc3)o2)nc2cc(S(N)(=O)=O)ccc21`, for which the B-score result is “inactive”. The result for `C=CCn1c(SCC(N)=O)nnc1-c1cc2c(s1)CCC(CC)C2` (centres undefined) reads “inactive”; that for `O=c1ccc2cc(S(=O)(=O)Nc3ccccc3F)ccc2o1`, “inactive”. In the case of `CCOC(=O)CC1COCCN1C(=O)c1cc(COc2ccc(F)c(F)c2)on1` (centres undefined), the B-score entry was “inactive”. With `O=C(CCC(=O)c1cccs1)Nc1nc2ccccc2s1`, the B-score entry was “inactive”. The result for `CCCc1nnc(SCC(=O)Nc2ccc(C(=O)OCC)cc2)o1` reads “inactive”; that for `COc1ccc(NC(C)=O)cc1NC(=O)CN1CCN(C2c3ccccc3-c3ccccc32)CC1`, “inactive”.
